ZTA DNA inh: counter-screen for EBNA-1 inhibitors: inhibitors of Epstein-Barr virus ZTA | P03206 | 0.15% of 320,000 active | inhibition, % at 11 µM | ZTA-DNA binding, fluorescence polarization; in the data active = inhibition above about 33%
Target sequence (P03206 whole entry, looked up): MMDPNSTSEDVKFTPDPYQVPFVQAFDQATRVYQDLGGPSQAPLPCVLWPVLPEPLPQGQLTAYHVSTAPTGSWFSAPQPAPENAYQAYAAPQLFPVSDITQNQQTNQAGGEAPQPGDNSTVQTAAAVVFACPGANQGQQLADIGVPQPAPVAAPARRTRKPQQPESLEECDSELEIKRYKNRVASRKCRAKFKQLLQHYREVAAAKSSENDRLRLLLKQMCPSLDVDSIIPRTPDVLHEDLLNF
PP1 counter: PP1-alpha (human) inhibition in PP5 counter-screen; inhibition, % at 6.7 µM; purified PP1alpha, OMFP fluorescence; 0.9% of 320,000 active; P62136;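 active = inhibition above the mean inhibition of all tested compounds plus 3 SD, computed separately for each screening campaign, cut at about 15% in these data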
Target sequence (P62136 whole entry, looked up): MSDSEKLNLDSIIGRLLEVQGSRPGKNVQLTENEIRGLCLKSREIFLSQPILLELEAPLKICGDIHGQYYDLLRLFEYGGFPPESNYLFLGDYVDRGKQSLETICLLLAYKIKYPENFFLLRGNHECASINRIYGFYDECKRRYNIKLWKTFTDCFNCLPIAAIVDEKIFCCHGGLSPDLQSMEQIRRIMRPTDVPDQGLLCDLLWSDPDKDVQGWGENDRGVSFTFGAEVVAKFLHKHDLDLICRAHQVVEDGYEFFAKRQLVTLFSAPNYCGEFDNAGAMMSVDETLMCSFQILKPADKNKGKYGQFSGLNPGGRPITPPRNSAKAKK
MsrA inhibitor: bovine MsrA inhibition; purified bovine MsrA, absorbance read-out; inhibition, % at 15.5 µM; 0.75% of 360,000 active; in the data active = inhibition above about 4.5%
bovine MsrA act: activates bovine MsrA enzyme; activation, % at 10.6 µM; AID 602163; purified bovine MsrA, absorbance read-out; 0.3% of 360,000 active; in the data active = activation above about 7.5%
EBNA-1 inh: blocks EBNA-1 binding to DNA; inhibition, % at 14.8 µM; 0.34% of 300,000 active; EBNA-1 DNA binding, fluorescence polarization; AID 1950; in the data active = inhibition above about 28%
PP5 primary: inhibitors of human protein phosphatase 5 (PP5); P53041; purified PP5c, OMFP substrate fluorescence; inhibition, % at 6.7 µM; 0.18% of 320,000 active;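 active = inhibition above the campaign's mean inhibition across all tested compounds plus 3 SD, cut at about 9.5% in these data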
PP1 confirm: confirmation of human PP1 phosphatase inhibitors; shares compounds with PP1 counter; purified PP1alpha, OMFP substrate fluorescence; inhibition, % at 6.7 µM; 52% of 1,900 active; AID 2358;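 active = mean PP1 inhibition above a set limit taken from the earlier primary screen, cut at about 15% in these data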
PP5 inh counter: inhibits human PP5 phosphatase in PP1 counter-screen; shares compounds with PP1 counter; purified PP5c, OMFP fluorescence; inhibition, % at 6.7 µM; 4% of 1,900 active; AID 2360;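 active = mean PP5 inhibition over triplicate wells above about 9.5% taken from the earlier PP1 screen, limit read from the data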
Hits are given with their value; - = inactive; . = no result given. The list is not random: actives were taken first. Their share in the collection is about 2.3%.

SMILES	ZTA DNA inh	PP1 counter	MsrA inhibitor	bovine MsrA act	EBNA-1 inh	PP5 primary	PP1 confirm	PP5 inh counter
CCN(CCc1ccccc1)c1ccc2c(c1)C1CC2CCN1Cc1ccccc1 (configuration not stated)	.	.	-	-	.	.	.	.
CC(C)=C[C@H]1C[C@H](C)[C@H]2CC[C@H](C)c3c(O[C@@H]4O[C@@H](C)[C@@H](O)[C@@H](O)[C@@H]4O)c(O)c(C)c1c32	.	.	-	-	.	.	.	.
Cc1ccn2c(Nc3ccccc3C)c(-c3ccccn3)nc2c1	-	32.1	-	-	-	-	38.7	-
CCOC(=O)Cn1c(=NC(=O)c2sc3ccccc3c2Cl)sc2cc(S(N)(=O)=O)ccc21	-	30	-	-	-	-	31	-
N#CCCn1c(SCC(=O)c2c[nH]c3ccccc23)nc2ccccc21	-	-	-	-	-	-	.	.
CCCCN(CC)S(=O)(=O)c1ccc(C(=O)Nc2nnc(-c3cccs3)o2)cc1	-	26	.	.	-	-	18	-
Cc1ccc(S(=O)(=O)c2nnn3c2nc(NC2CCN(Cc4ccccc4)CC2)c2ccccc23)cc1C	-	21	.	-	-	-	-	-
CCCC(=O)NC(c1ccc(Cl)cc1Cl)c1ccc2cccnc2c1O (configuration not stated)	-	26	-	-	-	-	21	-
COc1ccc2c(CC(=O)OCC(=O)N(C)c3c(N)n(Cc4ccccc4)c(=O)[nH]c3=O)coc2c1	.	.	-	-	.	.	.	.
CCc1ccc(S(=O)(=O)/N=C2\C=C(NS(=O)(=O)c3ccccc3)C(=O)c3ccccc32)cc1	.	.	-	-	.	.	.	.
OCC[C@H]1C[C@H](O)[C@@H](O)[C@@]2(CCCO2)O1	-	-	-	-	-	-	.	.
CCCC(=O)NC(c1cccs1)c1cc(Cl)c2cccnc2c1O (configuration not stated)	-	27	-	-	-	-	23	-
O=C(CCCn1ncn2c(cc3occc32)c1=O)NCc1ccccc1F	-	-	-	-	-	-	.	.
CCc1ccc(/C=C/C(=O)c2cc(Br)ccc(=O)c2O)cc1	-	-	-	-	-	-	.	.
CCc1noc(C)c1C(=O)OCC(=O)N(CCOC)c1c(N)n(Cc2ccccc2)c(=O)[nH]c1=O	-	22.0	-	-	-	-	-	-
NC(=O)c1ncn([C@@H]2O[C@H](C(=O)N[C@H](Cc3ccccc3)C(=O)O)[C@@H](O)[C@H]2O)n1	.	.	-	.	.	.	.	.
S=c1[nH]nc(C2CCCCC2)n1/N=C/c1ccc(Cl)cc1	-	-	-	-	-	-	.	.
C=CCn1c(C)nnc1SCC(=O)Nc1ccccc1C(=O)NC1CC1	.	.	-	-	.	.	.	.
CCCC(=O)NC(c1ccc(C)cc1)c1ccc2cccnc2c1O (configuration not stated)	-	23	.	-	-	-	18	-
COc1nccnc1NS(=O)(=O)c1ccc(NC(=O)c2cccc(C)c2)cc1	-	-	-	-	-	-	.	.
O=C(Nc1nnc(C2=COCCO2)o1)c1ccc(Cc2ccccc2)cc1	-	22	-	-	-	-	20	-
Cc1ccc(Cn2nc(C)c(NC(=O)c3cc(-c4ccc5c(c4)OCO5)on3)c2C)cc1	-	24	-	.	-	-	37	-
COCCNC(=O)/C(C#N)=C/c1ccc(C(=O)O)cc1	-	-	-	-	-	-	.	.
COc1ccc(/C=C2\SC(=O)N(CCC(=O)Nc3ccc(S(=O)(=O)Nc4nccs4)cc3)C2=O)cc1	-	21.0	-	-	-	-	-	-
O=S(=O)(c1ccc(N2CCN(Cc3ccccc3)CC2)nc1)N1CCCC1	-	-	-	-	.	-	.	.
SMILES	ZTA DNA inh	PP1 counter	MsrA inhibitor	bovine MsrA act	EBNA-1 inh	PP5 primary	PP1 confirm	PP5 inh counter
Cc1ccc2nc(-c3ccccn3)c(Nc3ccccc3C)n2c1	-	30.0	-	-	-	-	41.7	-
CC(O)CN=c1cc(-c2ccccc2)oc2ccc(Cl)cc12 (configuration not stated)	-	-	-	-	-	-	.	.
O=C1C=C(O)c2c(O)cc(O)c(O)c2C1=O	-	57	-	-	-	-	37	-
O=[N+]([O-])c1cc(CN2CCCC2)c2cccnc2c1O	-	18	.	-	-	-	-	-
N/C(=N\N=C\c1ccc(O)c(O)c1)c1nonc1N	-	-	-	-	-	-	.	.
C[C@@H]1C[C@H]2[C@@H]3CCC4=CC(=O)C=C[C@]4(C)[C@@]3(Cl)[C@@H](O)C[C@]2(C)[C@@]1(OC(=O)c1ccco1)C(=O)CCl	-	23.1	-	-	-	-	26.6	-
C#CCn1c(=NC(=O)c2cc(Cl)sc2Cl)sc2cc(S(N)(=O)=O)ccc21	-	19	-	-	-	-	25	-
CC(=O)Nc1ccc(NC(=O)CSc2ccc([N+](=O)[O-])cn2)cc1	-	-	-	-	-	-	.	.
COc1ccc(Oc2nc(-c3ccccn3)ncc2OC)cc1	-	22	-	-	-	-	32	-
Cc1ccc2nc(/N=C(\N)NC(=O)NC3CCCCC3)nc(C)c2c1	-	22	-	-	-	-	33	-
CCOC(=O)C1CCCN(c2nc3ccccc3nc2C(C#N)C(=O)OCC)C1 (configuration not stated)	-	21.0	-	-	-	-	-	-
CCOC(=O)N1CCN(Cc2nc(N)nc(Nc3ccc(Oc4ccccc4)cc3)n2)CC1	-	23	-	-	-	-	-	-
COC(=O)N/N=C/c1cc(N=Nc2ccccc2Cl)ccc1O	-	19	-	-	-	-	25	-
COc1ccc(OC)c(N(CC(=O)NCC2CCCO2)S(=O)(=O)c2ccccc2)c1 (configuration not stated)	-	-	-	-	-	-	.	.
O=C(Cc1ccc2c(c1)OCCO2)N1CCN(S(=O)(=O)c2cccc(C(F)(F)F)c2)CC1	-	-	-	-	-	-	.	.
COc1cccc(C2C(C(=O)c3cc4cccc(OC)c4o3)=C(O)C(=O)N2c2cc(C)on2)c1OC (configuration not stated)	-	-	-	-	-	-	.	.
Cc1cc(C(=O)CN2C(=O)C(=O)N(C3CCCC3)C2=O)c(C)n1CCc1ccc(F)cc1	-	18	-	-	.	-	-	-
COCCn1c(SCC(=O)Nc2cc(C)on2)nc2c(c1=O)SC(C)C2 (configuration not stated)	-	-	-	-	-	-	.	.
O=C(Cc1ccc(Br)cc1)N/N=C/c1ccc(-c2cccc(C(=O)O)c2)o1	-	-	-	-	-	-	.	.
CCc1ccccc1NC(=O)CN(C)C(=O)CSc1nn(-c2ccc(F)cc2)c(=S)s1	-	-	-	-	-	-	.	.
O=C(Nc1cccc(NC(=O)c2ccc(Br)o2)n1)c1ccc(Br)o1	-	35	-	-	-	-	31	-
CC(CCc1ccco1)NC(=O)CCc1nnc2ccc(NCc3ccc(Cl)cc3)nn12 (configuration not stated)	-	22	-	-	-	-	17	-
COc1ccc(/C=N/NC(=O)c2sc(C)nc2C)cc1	-	-	-	-	-	-	.	.
Cc1cccc(NC(=O)CNC(=O)COc2ccc(-c3ccc(C#N)cc3)cc2)c1C	-	20	-	-	-	-	18	-
CCN(Cc1ccccc1)c1ccc(/C=N/N=C(N)N)cc1	-	18	-	-	-	-	-	-
COC(=O)C1=C(C(=O)OC)[C@@H]2N(C)c3ccc(OC)cc3[C@@]23C[C@@H](C(=O)OC)N(C(=O)COCc2ccccc2)C3=N1	-	-	-	.	-	-	.	.
COc1cc(/C=N/n2nnnc2N)ccc1OC(C)=O	.	.	-	-	.	.	.	.
